# BLM helicase inh: blocks DNA unwinding by human BLM helicase | recombinant BLM DNA unwinding, fluorescence dequenching | Potency, µM (highest dose often 56.1 µM), inactives show at the top dose activity change, negative = inhibition, hits mostly inhibitors | P54132 | 350,000 tested, 0.2% active;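 note: plate controls were vehicle for no effect and no enzyme for full effect; nearly all actives have a fitted effect of over 35% in size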
# RECQ1 helicase: RECQ1 (human) helicase inhibition | P46063 | RECQ1 DNA unwinding, red fluorescence kinetic read | Potency, µM (series often up to 57.3 µM), for the others: at the highest dose activity, negative = inhibition, actives largely listed as inhibitors | 240,000 tested, 0.54% active;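 note: plate controls were vehicle for no effect and no enzyme for full effect; nearly all actives have a fitted effect of over 30% in size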
#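 RECQ1T1 50 nM; forked duplex (20 bp + 30-nt ss tails) 200 nM, ATP 2 mM final; pH 8.0, 2 mM MgCl2, 2.5 ug/ml poly(dI-dC); 15 min compound preincubation; discontinuous kinetic read over 2 h at RT.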
# KAT2A inh: GCN5L2 (KAT2A) acetyltransferase inhibition; Q92830; GCN5L2 HAT assay, ThioGlo1 CoA-SH fluorescence; Potency, µM (series often up to 58.9 µM), for the others: at the highest dose activity change, negative = inhibition, actives largely listed as inhibitors; 390,000 tested, 0.21% active
#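 qHTS, 1536-well. 20nM enzyme, pH 7.5 HEPES/EDTA/Tween-20 buffer; 15 min compound preinc., RT. Start: 75uM H3(1-25), 70uM AcCoA, 50uM ThioGlo1. Read Ex340/Em540 at t=0 (autofluorescence flag) and t=20 min.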
# TDP1 block: TDP1 (human) enzyme inhibition; Potency, µM (doses to about 130 µM), without a hit: at the highest dose activity change, negative = inhibition, hits mostly inhibitors; AID 485290; Q9NUW8; recombinant TDP1, AlphaScreen DNA substrate cleavage; 350,000 tested, 0.28% active; note: nearly all actives have a fitted effect of over 40% in size
#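 Recombinant human Tdp1 (E. coli-expressed, 1 nM final) preincubated with compounds 15 min at room temperature, then 5'-biotin/3'-phosphotyrosine-FITC DNA substrate (15 nM final) added for 5 min. AlphaScreen beads (10 ug/ml final) added 10 min; cleavage lowers signal.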
# Lamin A splicing: changes lamin A minigene splicing in HeLa cells; HeLa LMNA splicing GFP/RFP minigene ratio, 48 h; Potency, µM (top dose mostly 46.1 µM), for the others: at the highest dose ratio change, negative = inhibition, actives largely listed as inhibitors; 200,000 tested, 0.01% active; AID 1487; active = well fitted inhibition curve with a large enough effect in the signal ratio, with a control signal flat, not every such curve was filed as active; inconclusive = small, poorly fitted or top-dose-only effect, or effect the other way, or a change in a side signal; the % refers to the signal ratio
#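 S3 HeLa cells stably expressing lamin A-EGFP splicing minigene plus DsRed2, 600 cells/well, 48 h compound exposure at 37C. Laser-scanning cytometry; analysed as GFP (500-530 nm)/RFP (575-640 nm) total intensity ratio; 0.5% DMSO vehicle.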
# APE1 inh: blocks human APE1 abasic DNA cleavage | P27695 | recombinant APE1, TAMRA/BHQ-2 abasic DNA cleavage fluorescence | Potency, µM (series often up to 65.8 µM), for the others: at the highest dose activity change, negative = inhibition, usual class: inhibitors | 350,000 tested, 0.35% active | AID 2517;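 note: plate controls were vehicle for no effect and reference inhibitor for full effect; nearly all actives have a fitted effect of over 55% in size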
#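 Readout is kinetic fluorescence (ex 525, em 598 nm) from cleavage of 50 nM TAMRA/BHQ-2 THF abasic duplex by 0.75 nM APE1, compound added 15 min beforehand at RT.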
# Starred values were filed as active, the others as inactive; i = inactive; u = inconclusive; x = not tested or not shown; [ ] = another dose, or the depositor's remark. Shown are actives, neighbours in structure and some others; about 0.9% of the full set was active somewhere. Unless noted, calls come from the whole dose curve; as a rule, active = well fitted curve in the direction sought with a large enough effect; inconclusive = small, poorly fitted or top-dose-only effect, or another doubt; inactive = no such curve, though single readings can be large; an effect the other way counts as inactive or inconclusive. Unless noted, % is set by controls: 0 for no effect and ±100 for the full control effect; potency is the fitted concentration of half-maximal effect.
SMILES,BLM helicase inh,RECQ1 helicase,KAT2A inh,TDP1 block,Lamin A splicing,APE1 inh
COCCn1c(C)cc(C(=O)COC(=O)c2ccc(S(=O)(=O)N(C)C)cc2)c1C,x,x,-2%,0%,x,46%
O=c1cc(/N=C/c2coc3cc(Br)ccc3c2=O)[nH]c(=S)[nH]1,1%,-3%,-13%,5%,x,-1%
FC(F)(F)C1=Nc2cccc3cccc(c23)N1,x,x,6.3µM*,x,x,-5%
N#Cc1c(-c2ccc(Cl)cc2)no[n+]1[O-],x,x,x,x,x,-4%
CCn1cc(C(=O)O)c(=O)c2cc(F)c(N3CCN(C(=S)NC(=O)c4cc(OC)cc(OC)c4)CC3)cc21,3%,x,-8%,45µM*,x,-12%
O=C(CCCSc1nc2ccccc2[nH]1)NC1CCCCC1,-2%,-4%,-4%,5%,x,0%
CC(C)=CCC[C@](C)(O)C1CC[C@]2(C)[C@@H]1CC[C@@H]1[C@@]3(C)CCC(=O)C(C)(C)[C@@H]3CC[C@]12C (some centres not stated),-12%,-13%,4%,11%,x,0%
Cc1ccc(NC(=O)Cn2sc3nc(C)cc(C)c3c2=O)c(Cl)c1,2%,-7%,28µM*,x,x,1%
NCC1OC(n2cnc3c(=O)[nH]c(N)nc32)C(O)C1O (configuration not stated),0%,-9%,2%,-4%[56.1 µM],-3%,-3%
CCc1cccc(CC)c1N(COC)C(=O)Cn1c(C)nc2ccccc21,-4%,x,17%,-1%[12.3 µM],x,x
CC[n+]1ccc(C[n+]2ccccc2)c2ccccc21,-5%,3%,28µM*,22µM*,16%,-1%
Cc1ccc(CNc2ccc(O)cc2)cc1,25µM*,-11%,-9%,5%,u,-9%
O=C(NN=C1CCCC1)c1cc(O)cc(O)c1,-7%,x,-15%,18µM*,x,11µM*
CCCc1nc2sc3c(SCC(=O)NCc4ccco4)ncnc3c2c2c1CCC2,u,u,u,20µM*,u,u
CCC1CN(C(=O)N2CCC(C(=O)NCCCc3ccccc3)CC2)c2ccccc2O1 (configuration not stated),-12%,x,-17%,8%,u,x
Cc1cc(C)cc(N2CCn3c2nc2c3c(=O)n(CCc3ccccc3)c(=O)n2C)c1,-2%,x,-14%,1%,1.8µM*,x
Cc1ccc(-c2ccc(/C=C3/NC(=O)NC3=O)o2)cc1[N+](=O)[O-],-21%,28µM*,-13%,0%,u,-5%
COc1cccc(/C=N/Nc2nc(Nc3ccc([N+](=O)[O-])cc3)nc(N3CCCC3)n2)c1O,28µM*,u,-10%,10%,u,-12%
Cn1c2cc(B(O)O)sc2c2cnn(Cc3c(F)cccc3Cl)c(=O)c21,x,x,-9%,x,x,u
CN1CCN(C(=O)Nc2ccccc2)CC1,-5%,i,-4%,-5%,-7%[46 µM],-2%
Cc1ccc(NC(=O)CSc2nc(-c3ccco3)nc3cc(=O)[nH]n23)c(Cl)c1,-5%,x,-7%,50µM*,x,-1%
O=c1c(-c2ccc(O)cc2)coc2cc(O[C@@H]3O[C@H](CO)[C@@H](O)[C@H](O)[C@H]3O)cc(O)c12,4%,8%,4%,6%,x,-9%
O=C(Nc1cccc(-c2ccccc2)c1)N1CCN(C(=O)Nc2cccc(-c3ccccc3)c2)CC1,-2%,1%,35µM*,3%,x,11%
NCCCCCCNc1nc2c(N)ncnc2n1[C@@H]1O[C@@H]2COP(=O)(O)O[C@H]2[C@H]1O,-1%,-1%,17%,-12%,x,u
[O-][n+]1ccccc1SSc1cccc[n+]1[O-],0%,x,14µM*,11%,u,x
CN(/N=C/c1ccc(N(C)C)cc1)C1=NS(=O)(=O)c2ccccc21,35%,x,1%,x,x,24µM*
CSc1nc(-c2cccs2)c(C#N)c(=O)[nH]1,-5%,-9%,-5%,6%,5%[46 µM],2%
COc1cccc2c1C(=O)C=C(C)C2=O,-13%,7%,-2%,5%,u,-2%
